{
  "source": "PubChem BioAssay (Tox21)",
  "note": "Results filed as inconclusive are left out. Values without a mark were called inactive. The call rests on the fitted dose curve; in most records, active means well fitted activation curve with a large enough effect in the repeat runs; inconclusive means weak or mixed curves; inactive means flat fitted curve, though single readings scatter. On the % scale 0 is the no-effect control and ±100 the full control effect.",
  "data": [
    {"assay": "A CellTox Green Cytotoxicity Assay to monitor cytotoxicity in HepG2 cells - 8 hour (AID 1224890); further: nearly all actives have a fitted effect of over 45% in size", "settings": "CellTox Green fluorescence; series mostly up to 76.8 µM; cytotoxicity increase: at the top concentration", "from_the_text": "National Center for Advancing Translational Sciences [NCATS]\nNIH Chemical Genomics Center [NCGC]\nU.S. Environmental Protection Agency [EPA]\nNational Institutes of Environmental Health Sciences [NIEHS]\nNational Toxicology Program [NTP]\nCell-based models are critical for drug discovery. Determining the natural cytotoxic effects resulting from test compounds is an essential research activity. A CellTox Green Cytotoxicity Assay to monitor cytotoxicity in real time of continues cell culture during 40 hours of the compound treatment was used to screen Tox21 10K library compounds in HepG2 cells. CellTox Green Cytotoxicity Assay is a nonlytic, homogeneous, biofluorescent method to measure cytotoxicity in cell culture after experimental manipulation. The assay system uses a proprietary asymmetric cyanine dye that is excluded from viable cells but preferentially stains the dead cell's DNA. […] Viable cells produce no appreciable increases in fluorescence. Therefore, the fluorescence signal produced by the binding interaction with dead cell DNA is proportional to cytotoxicity.\nThe mixture of HepG2 cell suspension and reagents were dispensed at 600cells/6 ul/well in 1536-well tissue culture treated black solid bottom plates using a Multidrop dispenser. After the assay plates were incubated at a 37 C/5% CO2 incubator for 5 hours, 23 nL of compounds dissolved in DMSO, positive and negative controls was transferred to the assay plate by a pintool work station. The plates were incubated at 37 C for 40 hours. The fluorescence intensity were measured at 0h, 8h, 16h, 24h, 32h and 40h time points using ViewLux plate reader during compound treatment.", "values": [
      {"compound": "C#C[C@]1(O)C=C[C@H]2[C@@H]3CCC4=CC(=O)CC[C@@H]4[C@H]3CC[C@@]21CC", "cytotoxicity increase": "-5.09% [at 35.3 µM]"},
      {"compound": "CC(C)(C)OC(=O)c1ncn2c1[C@@H]1CCCN1C(=O)c1c(Br)cccc1-2", "cytotoxicity increase": "-14.6% [at 35.3 µM]"},
      {"compound": "O=NN1CCCCC1", "cytotoxicity increase": "4.3%"},
      {"compound": "NC1=NC(=O)C(c2ccccc2)O1", "note": "(stereo not given)", "cytotoxicity increase": "-16.3% [at 35.3 µM]"},
      {"compound": "N#CC(O)c1ccccc1", "note": "(stereo not given)", "cytotoxicity increase": "-3.64%"},
      {"compound": "Fc1cc(Br)ccc1CBr", "cytotoxicity increase": "-19.4% [at 35.3 µM]"},
      {"compound": "Cc1cccc(C#N)c1", "cytotoxicity increase": "0.093%"},
      {"compound": "CS(=O)(=O)c1cc(C(F)(F)F)ccc1C(=O)c1cnoc1C1CC1", "cytotoxicity increase": "-9.25%"},
      {"compound": "CCCCc1c(C)nc(NCC)[nH]c1=O", "cytotoxicity increase": "4.57%"},
      {"compound": "CN(C)CCc1ccc(O)cc1", "cytotoxicity increase": "-6.19% [at 35.3 µM]"},
      {"compound": "CC(C)[N+](=O)[O-]", "cytotoxicity increase": "-10.9%"},
      {"compound": "Nc1cc(Cl)ccc1O", "cytotoxicity increase": "-0.527%"},
      {"compound": "CCOC(=O)C1(c2ccccc2)CCN(CCc2ccc(N)cc2)CC1", "cytotoxicity increase": "-5.07% [at 35.3 µM]"},
      {"compound": "CSc1nc(N=[N+]=[N-])nc(NC(C)C)n1", "cytotoxicity increase": "-0.35%"},
      {"compound": "COCC(=O)N(c1c(C)cccc1C)N1CCOC1=O", "cytotoxicity increase": "2.02%"},
      {"compound": "O=C1c2ccccc2C(=O)c2ccccc21", "cytotoxicity increase": "19.4% [at 15.8 µM]"},
      {"compound": "CC(=O)[C@H]1CC[C@H]2[C@@H]3CC[C@H]4C[C@H](O)CC[C@]4(C)[C@H]3C(=O)C[C@]12C", "cytotoxicity increase": "0.697% [at 35.3 µM]"},
      {"compound": "O=C(CCN1CC1)OCC(CO)(COC(=O)CCN1CC1)COC(=O)CCN1CC1", "cytotoxicity increase": "-13.2%"},
      {"compound": "COc1cccc2c1cc([N+](=O)[O-])c1c(C(=O)O)cc3c(c12)OCO3", "cytotoxicity increase": "-1.83%"},
      {"compound": "Cc1ncc(CNC(=O)N(CCCl)N=O)c(N)n1", "cytotoxicity increase": "3.29% [at 35.3 µM]"},
      {"compound": "O=[N+]([O-])c1cc(Cl)c(Cl)c(Cl)c1", "cytotoxicity increase": "1.22%"},
      {"compound": "CC(C)(C)NCC(O)c1cc(Cl)c(N)c(Cl)c1", "note": "(stereo not given)", "cytotoxicity increase": "4.99% [at 35.3 µM]"},
      {"compound": "C=CCC1=C(C)[C@@H](OC(=O)[C@@H]2[C@@H](C=C(C)C)C2(C)C)CC1=O", "cytotoxicity increase": "18%"},
      {"compound": "O=C1OC(CCN2CCCCC2)OC1(c1ccccc1)c1ccccc1", "note": "(stereo not given)", "cytotoxicity increase": "-5.61% [at 35.3 µM]"},
      {"compound": "Nc1ccccc1Cl", "cytotoxicity increase": "-0.266%"},
      {"compound": "C[C@]12CC[C@H]3[C@@H](CCC4=CC(=O)CC[C@@]43C)[C@@H]1CC[C@@H]2C(=O)O", "cytotoxicity increase": "-11% [at 35.3 µM]"},
      {"compound": "COc1cc2c(cc1OC)[C@@]13CCN4CC5=CCO[C@H]6CC(=O)N2[C@H]1[C@H]6[C@H]5C[C@H]43", "cytotoxicity increase": "-1.86%"},
      {"compound": "CC(C)CP(=S)(S)CC(C)C", "cytotoxicity increase": "-4.08%"},
      {"compound": "O=C1OC(c2ccc(O)c(S(=O)(=O)O)c2)(c2ccc(O)c(S(=O)(=O)O)c2)c2c(Br)c(Br)c(Br)c(Br)c21", "cytotoxicity increase": "-4.34% [at 35.3 µM]"},
      {"compound": "CCCCOC(=O)c1ccccc1N", "cytotoxicity increase": "1.65%"},
      {"compound": "CCc1cc2c(s1)-n1c(C)nnc1CN=C2c1ccccc1Cl", "cytotoxicity increase": "-1.56% [at 35.3 µM]"},
      {"compound": "CCS(=O)(=O)CCSP(=O)(OC)OC", "cytotoxicity increase": "-11.8%"},
      {"compound": "NC(=O)O", "cytotoxicity increase": "-1.82%"},
      {"compound": "C=C(C)CN(CC)c1c([N+](=O)[O-])cc(C(F)(F)F)cc1[N+](=O)[O-]", "cytotoxicity increase": "-14.4%"},
      {"compound": "N#CCBr", "cytotoxicity increase": "-12.4%"},
      {"compound": "O=C(Oc1ccc(Br)cc1)N1CCN2CCC1CC2", "cytotoxicity increase": "-2.04%"},
      {"compound": "CCOC(=O)/C=C(C)/C=C/C[C@@H](C)CCCC(C)C", "cytotoxicity increase": "-4.92%"},
      {"compound": "ClCC(Cl)(Cl)Cl", "cytotoxicity increase": "-10.6%"},
      {"compound": "NC(=O)c1cc([N+](=O)[O-])cc([N+](=O)[O-])c1", "cytotoxicity increase": "0.897% [at 35.3 µM]"},
      {"compound": "CC1COC2(c3ccccc3Cl)c3cc(Cl)ccc3NC(=O)CN12", "note": "(stereo not given)", "cytotoxicity increase": "21% [at 35.3 µM]"}
    ]}
  ]
}
